High-throughput results (PubChem)
GRIN3A LBD mod: modulates the human NR3A ligand-binding domain | Tm shift relative to glycine control, % at 25 µM | NR3A LBD differential scanning fluorimetry, Tm shift; 0% = protein alone, 100% = glycine-bound protein | hit rate 2.5% among 340,000 | AID 1259313;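 active means melting temperature shift of at least 10% of the positive control shift, at one fixed dose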
CRFBP-R2 block: blocks CRF-induced signaling of the CRF-BP/CRF-R2 complex | inhibition, % at 11.8 µM | HEK293 CRF-R2/CRF-BP, CRF-induced calcium fluorescence | hit rate 0.59% among 350,000;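 active means inhibition of the ligand-induced calcium signal above about 50% at the single tested concentration, limit read from the data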
CRFR2-BP ag: agonists of human CRF-binding protein/CRF-R2 receptor complex; hit rate 0.46% among 350,000; HEK293 CRF-R2/CRF-BP, calcium dye fluorescence (FLIPR); percent of saturating CRF peptide response; activation, % at 13.2 µM;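 active means activation of at least 50%, plus an integration ratio under a set limit after plate pattern correction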
ANO1 activ: activators or potentiators of mouse TMEM16A chloride channel; Q8BHY3; HEK293 TMEM16A/YFP-H148Q/I152L, iodide quench fluorescence; active compounds read low; B-score at 10 µM; hit rate 0.3% among 340,000;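 active means fluorescence-ratio B-score plate-corrected deviation score at least 3 library SD below zero, with starting fluorescence score within 5 deviations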;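 further: channel opened by trigger with iodide after compound preincubation; score built on the fluorescence ratio of max minus min over baseline; more negative score means more quench and so TMEM16A activation or potentiation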
Target sequence (Q8BHY3 whole entry, looked up): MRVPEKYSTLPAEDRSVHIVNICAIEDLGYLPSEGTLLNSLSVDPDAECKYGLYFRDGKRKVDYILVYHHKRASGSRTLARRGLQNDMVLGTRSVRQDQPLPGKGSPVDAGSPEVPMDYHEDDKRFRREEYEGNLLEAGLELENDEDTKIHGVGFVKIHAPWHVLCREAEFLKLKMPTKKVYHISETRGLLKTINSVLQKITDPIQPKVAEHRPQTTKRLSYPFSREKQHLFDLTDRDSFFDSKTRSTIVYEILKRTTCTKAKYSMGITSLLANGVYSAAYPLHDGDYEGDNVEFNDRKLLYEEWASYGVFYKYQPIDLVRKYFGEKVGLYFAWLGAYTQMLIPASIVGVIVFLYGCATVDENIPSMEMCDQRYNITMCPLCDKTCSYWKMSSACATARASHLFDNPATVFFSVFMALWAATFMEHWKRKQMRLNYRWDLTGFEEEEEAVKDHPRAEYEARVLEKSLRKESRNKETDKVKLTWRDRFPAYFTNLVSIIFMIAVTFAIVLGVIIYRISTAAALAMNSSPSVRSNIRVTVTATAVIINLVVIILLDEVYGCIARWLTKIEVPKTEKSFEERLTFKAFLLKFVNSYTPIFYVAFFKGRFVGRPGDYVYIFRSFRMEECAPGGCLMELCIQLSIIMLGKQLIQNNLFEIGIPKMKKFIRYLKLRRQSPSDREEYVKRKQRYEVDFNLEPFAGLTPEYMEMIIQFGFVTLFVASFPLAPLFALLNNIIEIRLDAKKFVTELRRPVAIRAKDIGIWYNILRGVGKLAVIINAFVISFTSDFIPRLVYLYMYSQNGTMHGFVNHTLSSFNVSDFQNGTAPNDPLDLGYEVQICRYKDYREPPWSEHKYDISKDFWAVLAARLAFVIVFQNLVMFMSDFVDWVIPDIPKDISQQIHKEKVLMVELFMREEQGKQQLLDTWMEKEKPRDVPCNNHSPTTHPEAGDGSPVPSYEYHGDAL
ANO1 block: mouse TMEM16A channel inhibition, primary screen. Q8BHY3. HEK293 TMEM16A/YFP iodide influx fluorescence, ionomycin. normalized B-score (activity score, 25-100; higher = stronger inhibition) at 10 µM. hit rate 1.2% among 310,000. AID 588511;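 active means ratio plate-corrected score three or more library SD toward inhibition, starting fluorescence score within five deviations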;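 further: score derived from kinetic fluorescence span divided by baseline fluorescence per well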
MPTP inh: permeability transition pore inhibition | hit rate 1.4% among 360,000 | isolated mouse mitochondria, Ca2+ swelling absorbance, 30 min | inhibition, % at 10 µM;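 active means inhibition of 50% or more, scaled per plate between neutral and stimulator controls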
TMEM16A reconf: reconfirmed blocker of mouse TMEM16A calcium-activated chloride channel | shares compounds with ANO1 block | HEK293 TMEM16A/YFP-H148Q, iodide quench fluorescence; ionomycin added to raise cell calcium | inhibition, % at 10 µM | hit rate 39% among 2,300 | AID 652189;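 active means mean duplicate percent inhibition, scaled so buffer wells are 0 and the reference blocker 100, over three buffer SD above buffer mean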
TMEM16A Ca cntr: counter-screen for TMEM16A inhibitors: effect on calcium mobilization; TMEM16A/YFP HEK293, Fluo4 calcium mobilization; shares compounds with ANO1 block; hit rate 2% among 2,300; calcium response (% of ionomycin), % at 10 µM;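 active means duplicate-averaged calcium signal over 20% of the ionomycin maximum, relative to buffer baseline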;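 further: each well's signal is peak minus trough fluorescence divided by its pre-addition baseline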
Parental YFP cnt: counter-screen for TMEM16A inhibitors: effect in parental YFP-HEK293 cells. iodide YFP quench, ionomycin. shares compounds with ANO1 block. 2,300 tested, under 10 active. YFP ratio F(max-min)/F0 at 10 µM;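 active means yellow fluorescent protein signal ratio exceeding the buffer control mean by over 5 SD of those controls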;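 further: ratio is mean of duplicate wells from kinetic YFP trace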
ClC-1 inh: rat ClC-1 inhibition, TMEM16A specificity screen. CHO ClC-1-YFP, iodide influx fluorescence quench; iodide control reads 0, buffer control 100. ratio percent, % at 10 µM. 2,300 tested, under 10 active. shares compounds with ANO1 block;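 active means duplicate-mean ratio percent above the mean of iodide-only control wells, which defines zero, plus 5 of their SD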;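 further: higher percent means stronger block of ClC-1 iodide influx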
Each line names hits and unclear results; the compound was inactive in the other large screens (follow-up assays come after a bar, where shown). Shown are actives, neighbours in structure and some others; about 5.1% of the full set was active somewhere.

CC(C)Cc1nc(N2CCN(C(=O)c3ccco3)CC2)c(C#N)c2c1CCCC2	ANO1 block 25 | TMEM16A reconf inactive | TMEM16A Ca cntr inactive | Parental YFP cnt inactive | ClC-1 inh inactive
CCOC(=O)CSc1nnc(NC(=O)c2cc([N+](=O)[O-])cc([N+](=O)[O-])c2)s1	ANO1 block 25 | TMEM16A reconf inactive | TMEM16A Ca cntr inactive | Parental YFP cnt inactive | ClC-1 inh inactive
O=C(c1ccco1)N1CCN(CC(O)COc2ccc3oc4ccccc4c3c2)CC1 (configuration not stated)	ANO1 block 25 | TMEM16A reconf 21% | TMEM16A Ca cntr inactive | Parental YFP cnt inactive | ClC-1 inh inactive
CC(=O)c1ccc(N2CCN(C(=O)c3cc(S(=O)(=O)N4CCOCC4)ccc3C)CC2)cc1	none (no result: ANO1 block)
CC(=O)c1cccc(S(=O)(=O)N2CCCC(c3nc4c(nnn4Cc4cccc(Cl)c4)c(=O)[nH]3)C2)c1 (configuration not stated)	none
COc1cc(-c2nc(S(=O)(=O)c3ccccc3)c(N3CCOCC3)o2)cc(OC)c1OC	ANO1 block 100 | TMEM16A reconf inactive | TMEM16A Ca cntr inactive | Parental YFP cnt inactive | ClC-1 inh inactive
Cc1[nH]n(-c2ccccc2)c(=O)c1C=Nc1cccc(F)c1	none
O=S(=O)(Nc1nc(-c2ccccc2)cs1)c1cccc(C(F)(F)F)c1	ANO1 block 100 | TMEM16A reconf 25% | TMEM16A Ca cntr inactive | Parental YFP cnt inactive | ClC-1 inh inactive
CCOCCCNC(=S)N1CCN(c2nc(-c3ccc(F)cc3)cs2)CC1	ANO1 block 100 | TMEM16A reconf 31% | TMEM16A Ca cntr inactive | Parental YFP cnt inactive | ClC-1 inh inactive
CCN(CC)C(=O)CSc1nnc(COc2ccccc2)n1CC	ANO1 block 25 | TMEM16A reconf inactive | TMEM16A Ca cntr inactive | Parental YFP cnt inactive | ClC-1 inh inactive
CC(C)Cc1nn2c(N)c(/C=C3\C=Nc4ccccc43)c(=O)nc2s1	none
O=C(Nc1ccccc1)c1cc2c(=O)c3ccccc3oc2nc1C(F)(F)F	none
COCCN(C(=O)CSc1nc(N)cc(=O)[nH]1)c1c(N)n(Cc2ccccc2)c(=O)[nH]c1=O	none
O=C(NC(Cc1c[nH]c2ccccc12)C(=O)N1CCOCC1)c1cccs1 (configuration not stated)	none
CCn1cc(C(=O)NCc2ccccn2)c(=O)c2cc(F)c(N3CCN(C)CC3)cc21	none | TMEM16A reconf inactive | TMEM16A Ca cntr inactive | Parental YFP cnt inactive | ClC-1 inh inactive
CCC(C)N1C(=O)c2ccccc2C1C(=O)NC1CCCCCC1 (configuration not stated)	ANO1 block 25 | TMEM16A reconf inactive | TMEM16A Ca cntr inactive | Parental YFP cnt inactive | ClC-1 inh inactive
CC1(C(=O)NCc2ccccc2)CN(S(C)(=O)=O)CC(=O)N1C1CCN(Cc2ccccc2)CC1 (configuration not stated)	none (no result: GRIN3A LBD mod, CRFBP-R2 block, CRFR2-BP ag, ANO1 activ, ANO1 block)
Cc1ccc(-n2cnc3c(=O)[nH]cnc32)cc1	none (no result: ANO1 block)
COc1ccc(N=Cc2c(O)ccc3ccccc23)cc1	none | TMEM16A reconf inactive | TMEM16A Ca cntr inactive | Parental YFP cnt inactive | ClC-1 inh inactive
CN1CCCC1CCNc1ccc2sc3ccccc3c(=O)c2c1 (configuration not stated)	none | TMEM16A reconf inactive | TMEM16A Ca cntr inactive | Parental YFP cnt inactive | ClC-1 inh inactive
CC1N(C(=O)N(C)C)CCN1S(=O)(=O)c1ccccc1 (configuration not stated)	none
COc1ccc(C(=O)Nc2ccc(S(=O)(=O)Nc3cc(C)nc(C)n3)cc2)c(OC)c1	none
FC(F)C(F)(F)c1cc(-c2ccc(Cl)cc2)n[nH]1	ANO1 block 100 | TMEM16A reconf 97% | TMEM16A Ca cntr inactive | Parental YFP cnt inactive | ClC-1 inh inactive
C[C@@H]1CN([C@@H](C)CO)C(=O)CCCn2nncc2CO[C@H]1CN(C)S(=O)(=O)c1ccccc1C#N	none (no result: GRIN3A LBD mod, ANO1 activ, ANO1 block)
CCCCOC(=O)Nc1nnc(COc2ccccc2)s1	ANO1 block 25 | TMEM16A reconf inactive | TMEM16A Ca cntr inactive | Parental YFP cnt inactive | ClC-1 inh inactive
Cc1cccc(NC(=O)C2CCN(S(=O)(=O)c3cccc4nonc34)CC2)c1	none
CC1=C(C(=O)OCC(Br)(Br)Br)C(c2cccc([N+](=O)[O-])c2)NC(=O)N1CCCC(=O)O (configuration not stated)	ANO1 block 25 | TMEM16A reconf inactive | TMEM16A Ca cntr inactive | Parental YFP cnt inactive | ClC-1 inh inactive
CCCCOc1ccc(C(=O)N2CC(C)OC(C)C2)cc1 (configuration not stated)	none | TMEM16A reconf inactive | TMEM16A Ca cntr inactive | Parental YFP cnt inactive | ClC-1 inh inactive
Cc1cc(C(=O)CSc2nc3ccccc3o2)c(C)n1CC1CCCO1 (configuration not stated)	ANO1 block 100 | TMEM16A reconf inactive | TMEM16A Ca cntr inactive | Parental YFP cnt inactive | ClC-1 inh inactive
CCCCOC(=O)C1Cc2ccccc2C(=O)O1 (configuration not stated)	ANO1 block 100 | TMEM16A reconf inactive | TMEM16A Ca cntr inactive | Parental YFP cnt inactive | ClC-1 inh inactive
CN1CCc2c(sc3c2C(=O)NC(c2ccc(-c4cccc(Cl)c4)o2)N3)C1 (configuration not stated)	none
COCCCNC(=O)c1ccccc1N(Cc1ccccc1)S(=O)(=O)c1ccccc1	none
Cc1cc(NC(=O)c2ccccc2NS(=O)(=O)c2c(C)c(C)cc(C)c2C)no1	none
O=S(=O)(Nc1nc2ccccc2s1)c1ccc(Br)s1	ANO1 block 100 | TMEM16A reconf 24% | TMEM16A Ca cntr inactive | Parental YFP cnt inactive | ClC-1 inh inactive
COc1ccc(/C=C(/NC(=O)c2ccco2)C(=O)N2CCc3ccccc32)cc1OC	none
CN1OC[C@@H]2CN(Cc3cc(Cl)cc(Cl)c3)[C@H](c3cccc(-c4ccccc4)c3)C[C@@H]21	none (no result: ANO1 activ, ANO1 block)
CN1/C(=C\C(=O)COC(=O)CNC(=O)c2ccc3ccccc3c2)C(C)(C)c2ccccc21	none | TMEM16A reconf 30% | TMEM16A Ca cntr inactive | Parental YFP cnt inactive | ClC-1 inh inactive
NC(N)=NN=C1CCCCCCCCCCC1	none | TMEM16A reconf inactive | TMEM16A Ca cntr inactive | Parental YFP cnt inactive | ClC-1 inh inactive
CCCN(CC(=O)Nc1ccccc1C)C(=O)c1ccc(=O)n(Cc2ccccc2)n1	none
